Test results reported in PubChem BioAssay (NCATS).
Results filed as inconclusive are left out. Active and inactive are the calls of the source. The call rests on the fitted dose curve; in most records, active means well fitted curve in the direction sought with a large enough effect; inconclusive means small, poorly fitted or top-dose-only effect, or another doubt; inactive means no such curve, though single readings can be large; an effect the other way counts as inactive or inconclusive.

Tests used:
[1] = biological target: Aldehyde dehydrogenase, mitochondrial (Homo sapiens) (UniProt P05091); assay: qHTS for Inhibitors of the Aldehyde Dehydrogenase Family (ALDH2) Primary screen (AID 2061308); further: nearly all actives have a fitted effect of over 55% in size; further: potency means the concentration at half of the fitted maximal effect
[2] = biological target: Retinaldehyde dehydrogenase 3 (Homo sapiens) (UniProt P47895); assay: qHTS for Inhibitors of the Aldehyde Dehydrogenase Family (ALDH1A3) Validation screen (AID 2061312); further: on the % scale 0 is the no-effect control and ±100 the full control effect; nearly all actives have a fitted effect of over 45% in size
[3] = biological target: Retinaldehyde dehydrogenase 3 (Homo sapiens) (UniProt P47895); assay: qHTS for Inhibitors of the Aldehyde Dehydrogenase Family (ALDH1A3) Primary screen (AID 2061315);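 further: plate controls were DMSO vehicle for no effect and reference inhibitor for full effect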
[4] = BET inhibitor-based combinations targeting novel dependencies in MECOM-rearranged (r) AML: SET-2 cell line (AID 2202231); conditions: SET-2 AML cells viability, CellTiter-Glo luminescence, 48 h; viability: active compounds read low, concentration not given here; further: nearly all actives have a fitted effect of over 35% in size; further: potency means the concentration at half of the fitted maximal effect;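 on viability: plate controls were DMSO treated cells for no effect and wells without cells for full effect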
Method in brief: (§1)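 Luminescent ATP readout (CellTiter-Glo) after 48 hr drug exposure gives viability. Curves span 11 concentrations and are normalized to DMSO and empty wells. Activity is reported as area under the curve and its Z-transform within each cell line.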

[5] = BET inhibitor-based combinations targeting novel dependencies in MECOM-rearranged (r) AML: OCI-AML3 cell line (AID 2202232); conditions: Potency: OCI-AML3 viability; further: potency means the concentration at half of the fitted maximal effect; nearly all actives have a fitted effect of over 35% in size
Method in brief: as §1

[6] = BET inhibitor-based combinations targeting novel dependencies in MECOM-rearranged (r) AML: MV-4-11 cell line (AID 2202233); further: potency means the concentration at half of the fitted maximal effect; nearly all actives have a fitted effect of over 45% in size
Method in brief: (§2)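 Luminescent ATP readout (CellTiter-Glo, 15 min at room temperature) after 48 hr drug exposure gave viability. Dose-response curves, normalized to DMSO and empty-well controls, were summarized as area under the curve and its mean-centred Z-score.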

[7] = BET inhibitor-based combinations targeting novel dependencies in MECOM-rearranged (r) AML: HNT-34 cell line (AID 2202234); further: potency means the concentration at half of the fitted maximal effect; nearly all actives have a fitted effect of over 35% in size
Method in brief: as §2

[8] = BET inhibitor-based combinations targeting novel dependencies in MECOM-rearranged (r) AML: AML-191 cell line (AID 2202236; further: potency means the concentration at half of the fitted maximal effect; nearly all actives have a fitted effect of over 35% in size)
Method in brief: as §1

[9] = BET inhibitor-based combinations targeting novel dependencies in MECOM-rearranged (r) AML: AML-194 cell line (AID 2202237; further: potency means the concentration at half of the fitted maximal effect; nearly all actives have a fitted effect of over 40% in size)
Method in brief: as §1

[10] = biological target: Retinal dehydrogenase 2 (Homo sapiens) (UniProt O94788); assay: qHTS for Inhibitors of the Aldehyde Dehydrogenase Family (ALDH1A2) Confirmation screens (AID 2061314); further: potency means the concentration at half of the fitted maximal effect; nearly all actives have a fitted effect of over 65% in size
[11] = biological target: Aldehyde dehydrogenase 1A1 (Homo sapiens) (UniProt P00352); assay: qHTS for Inhibitors of the Aldehyde Dehydrogenase Family (ALDH1A1) Confirmatory screens (AID 2061316); further: potency means the concentration at half of the fitted maximal effect; nearly all actives have a fitted effect of over 65% in size
[12] = BET inhibitor-based combinations targeting novel dependencies in MECOM-rearranged (r) AML: UCSD-AML1 cell line (AID 2202235); further: potency means the concentration at half of the fitted maximal effect; nearly all actives have a fitted effect of over 40% in size
Method in brief: as §2

CCOC(=O)[C@@H](N)Cc1ccc(-c2cc(O[C@H](c3ccc(Cl)cc3-n3ccc(C)n3)C(F)(F)F)nc(N)n2)cc1
inactive: Potency [1] | Potency [2] | Potency [3]
active: Potency [4] 26.3 µM | Potency [5] 11.8 µM | Potency [6] 9.34 µM | Potency [7] 23.5 µM | Potency [8] 23.5 µM | Potency [9] 26.3 µM

Cc1c(NC(=O)OC[C@@H]2COCCN2)cn2ncnc(Nc3ccc4c(cnn4Cc4cccc(F)c4)c3)c12
inactive: Potency [1] | Potency [2] | Potency [3]
active: Potency [5] 10.5 µM | Potency [6] 18.6 µM | Potency [7] 20.9 µM | Potency [9] 23.5 µM

c1nc(NCC2CCCCO2)c2cc(-c3ccc4c(c3)OCO4)ccc2n1 (centres undefined)
inactive: Potency [1] | Potency [3]
active: Potency [10] 22.5 µM | Potency [11] 12.7 µM

c1ccc(Cn2c(-c3ccc(OCC(C4CCNCC4)n4c(-c5ccccc5)nc5ccccc54)cc3)nc3ccccc32)cc1 (centres undefined)
inactive: Potency [1] | Potency [2] | Potency [3]
active: Potency [5] 23.5 µM | Potency [6] 8.33 µM | Potency [7] 18.6 µM | Potency [12] 26.3 µM | Potency [9] 23.5 µM

CC(O)c1ccc(-c2ccc3ncnc(N4CCOCC4)c3c2)o1 (centres undefined)
inactive: Potency [3]
active: Potency [1] 8.91 µM | Potency [10] 14.2 µM | Potency [11] 11.3 µM

O=C(N[C@H]1CCC[C@H](CO)C1)C1CCN(c2nc3cc(Cl)c(-c4ccc(Cl)cc4)cc3o2)CC1
inactive: Potency [1] | Potency [2] | Potency [3]
active: Potency [4] 20.9 µM | Potency [6] 23.5 µM

CCCc1cc(C)[nH]c(=O)c1CNC(=O)c1cc(-c2ccc(N3CCN(C(C)C)CC3)nc2)cc2c1cnn2C(C)C
inactive: Potency [1] | Potency [2] | Potency [3] | viability [4] 110%
active: Potency [6] 16.6 µM | Potency [12] 16.6 µM | Potency [8] 29.5 µM
